The source of these data is the supplement of paper PMC6555819.

The test system of one experiment is RARa:RXR (NR concentration 270 nM, RXRa partner concentration 90 nM). The experiment can be described thus: PBM binding z-score (relative to random genomic background probes); higher = stronger binding; sequences stand for … in GC…GCGATTGACAGCGTAGAATGAAGG
The procedure, abridged:
(§1)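 On custom Agilent 4×180K arrays, double-stranded probes with 34-nt variable regions carried direct-repeat seeds, single-nucleotide variants, half-site ablations or random human genomic background. Ligand-free nuclear receptor dimers were applied for 1 h, and binding was read with antibodies against each partner (one per run). Binding z-scores come from regression-normalized fluorescence, with the random background probes as reference.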
The sequence GCAGACAGGTGAAACGCAGATAACTCAGGGTGGC had a PBM binding z-score of -0.0859.

In turn, AGAATGAGGTTAAGATCACGGAAACAGAATACAT showed a PBM binding z-score of 2.31.

For the sequence ATCGAAAGGTCGTAGGTGAGTATACCCACCCGAA, the PBM binding z-score was 4.04.

On to CCTATTAGTCGACCATAAGGGCAACCGAAGCTCG, for which the PBM binding z-score was found to be 0.415.

As for ACAGACAGGTGATGGAGGTAACTCAGGCTATCAT, the PBM binding z-score is 0.033.

For the sequence TCTAGCAGGCCAGAGGGTCACTCCAGAGGTACGG, the PBM binding z-score was 1.92.

Consider AGAACTAGGGCACGCTGAGTTGATAGCAGAGTAG, for which the PBM binding z-score is -0.11.

Consider CGTCAAAGTTCAAGGTAACTTAACAGAAAGCAGC, for which the PBM binding z-score is 3.17.

In turn, CCTAGCAGGCCAAACTGGGTCACTCAAGGCTTGA came in with a PBM binding z-score of 1.77.

As to TAAATGAGGTTATAAGATCAGGGAACGTTGCAAA, the PBM binding z-score is 1.62.

In turn, CCTACTGGGCCACGAAAGGTCATTAATTCAGTGA returned a PBM binding z-score of 5.32.

Sequence GCTGCTAGGTCAACTGATGGACAGCTAAAGCTCG gave a PBM binding z-score of 1.9.

As for AATCGGAGGACAAAGGTCAGAGCTACGCCAGTGA, the PBM binding z-score stood at 4.48.

As to TCGAGTAGGTTAGTCGGGGCATTCAGCCAACATA, the PBM binding z-score stood at 0.00411.

TCATATAGGTAAACAGGTGAAATTCCGTAAGTTA showed a PBM binding z-score of 1.67.

As to CGAACTAGGTCATCCAGGACAGTGAGTACATTGA, the PBM binding z-score worked out at 2.46.

ATACCAAGGTGATCGTGAGGTCGCTGATACTAAC showed a PBM binding z-score of 1.66.

Regarding TCGAGTAGGTTCGTCGGGGCATTCAGCCAACATA, the PBM binding z-score was 0.296.

With TAGCCTAGGTCAGATAGGGCCAGTATACGCTATA, the PBM binding z-score came out at 0.802.

The sequence CAAACTAGGTCACCGGAAGGTCACAGTCCGCATG registered a PBM binding z-score of 7.62.

Consider CACACTAGGTCAAGGTCAAAGTCGGTTTGTGCCA, for which the PBM binding z-score was 5.87.

The sequence ACTATTAGTTGAGACGAGGGCAACCAATAGGTTG had a PBM binding z-score of 1.5.

For the sequence ATATGTAGGGTAGCTGGGGTCATTCAGACTAGGC, the PBM binding z-score amounted to 5.97.

CCGAGTAGGATATGGGGCATTCAGGCAACGGTGA gave a PBM binding z-score of -0.0398.

In turn, ATCGACAGGTCGTGAGGTGAGTATACAGAAAGGC had a PBM binding z-score of 1.86.

Take GCGTCTGGGGCATCAGCAGGTTACCATAACTTAA: the PBM binding z-score was 0.336.

In turn, CCGACTGGGGCAAGGCTACCATAACGCACAGCCA registered a PBM binding z-score of -0.164.

In turn, CAAACTAGGTCACCGGTAGGTCAAAGTCCGCATG displayed a PBM binding z-score of 5.43.

TCTTGTAGATCAGCAGTTTAAGAAAGCTGGCCAA had a PBM binding z-score of 0.328.

As for CAGCCTAGGTCAGGCCCAGTATAGGAGGAACGTT, the PBM binding z-score worked out at 0.588.

Sequence ATATATAGGTTAGCTGGGGTCATTCAGACTAGGC yielded a PBM binding z-score of 5.27.

With GCTTACGGTTCAAAGGTTATAGCATGAATAGAAT, the PBM binding z-score was found to be 6.22.

Take AGAATGAGGTTACCGAAGATCAGGGAAACGCTTG: the PBM binding z-score was 2.46.

Consider AGAATGAGGTTATCCGTAGATCAGGGAAGAAAGT, for which the PBM binding z-score came out at 1.76.

The sequence TGAATGAGGTTAAAGATCAGGGAACGTGGCGTCG returned a PBM binding z-score of 3.37.

For AGAATGAGGGTATTAAGATCAGGGAATTGCGGTC, the PBM binding z-score is 0.253.

For CTACCAACGTGAACAAGGTCGTTGATTACTATTC, the PBM binding z-score came out at 1.4.

In turn, ACTAGTCGGTCAGCTGAGGTCACACACAATTCGG had a PBM binding z-score of 4.69.

CCTTGGAGGACAGAAGGTCAGAGCTGTCCGCTTT displayed a PBM binding z-score of 2.36.

In turn, TGTCAAGGTTCAAAGGTAACGTAAGTATCCACAC had a PBM binding z-score of 5.82.

A further experiment deals with RARa homodimer (NR concentration 270 nM). The experiment is described as above. The procedure, abridged:
as §1
GCAGACAGGTGAAACGCAGATAACTCAGGGTGGC: the PBM binding z-score was -0.365.

In the case of AGAATGAGGTTAAGATCACGGAAACAGAATACAT, the PBM binding z-score came to 0.826.

With ATCGAAAGGTCGTAGGTGAGTATACCCACCCGAA, the PBM binding z-score is 0.489.

Take CCTATTAGTCGACCATAAGGGCAACCGAAGCTCG: the PBM binding z-score was 0.709.

Turning to ACAGACAGGTGATGGAGGTAACTCAGGCTATCAT, the PBM binding z-score was -0.0178.

The sequence TCTAGCAGGCCAGAGGGTCACTCCAGAGGTACGG yielded a PBM binding z-score of -0.787.

Regarding AGAACTAGGGCACGCTGAGTTGATAGCAGAGTAG, the PBM binding z-score is -0.599.

As to CGTCAAAGTTCAAGGTAACTTAACAGAAAGCAGC, the PBM binding z-score was found to be 1.69.

As for CCTAGCAGGCCAAACTGGGTCACTCAAGGCTTGA, the PBM binding z-score was -0.26.

TAAATGAGGTTATAAGATCAGGGAACGTTGCAAA displayed a PBM binding z-score of 0.307.

The sequence CCTACTGGGCCACGAAAGGTCATTAATTCAGTGA yielded a PBM binding z-score of 1.1.

Turning to GCTGCTAGGTCAACTGATGGACAGCTAAAGCTCG, the PBM binding z-score was -0.785.

As to AATCGGAGGACAAAGGTCAGAGCTACGCCAGTGA, the PBM binding z-score is 0.693.

For the sequence TCGAGTAGGTTAGTCGGGGCATTCAGCCAACATA, the PBM binding z-score was -0.698.

Turning to TCATATAGGTAAACAGGTGAAATTCCGTAAGTTA, the PBM binding z-score is 2.19.

For the sequence CGAACTAGGTCATCCAGGACAGTGAGTACATTGA, the PBM binding z-score turned out to be 0.186.

For the sequence ATACCAAGGTGATCGTGAGGTCGCTGATACTAAC, the PBM binding z-score was -0.0146.

Sequence TCGAGTAGGTTCGTCGGGGCATTCAGCCAACATA registered a PBM binding z-score of -0.807.

Consider TAGCCTAGGTCAGATAGGGCCAGTATACGCTATA, for which the PBM binding z-score is -0.488.

The sequence CAAACTAGGTCACCGGAAGGTCACAGTCCGCATG had a PBM binding z-score of 3.12.

On to CACACTAGGTCAAGGTCAAAGTCGGTTTGTGCCA, for which the PBM binding z-score came out at 3.51.

As to ACTATTAGTTGAGACGAGGGCAACCAATAGGTTG, the PBM binding z-score came out at 0.723.

For ATATGTAGGGTAGCTGGGGTCATTCAGACTAGGC, the PBM binding z-score was found to be 0.388.

CCGAGTAGGATATGGGGCATTCAGGCAACGGTGA gave a PBM binding z-score of 0.174.

The sequence ATCGACAGGTCGTGAGGTGAGTATACAGAAAGGC displayed a PBM binding z-score of 0.537.

Consider GCGTCTGGGGCATCAGCAGGTTACCATAACTTAA, for which the PBM binding z-score is -0.422.

CCGACTGGGGCAAGGCTACCATAACGCACAGCCA came in with a PBM binding z-score of -0.086.

CAAACTAGGTCACCGGTAGGTCAAAGTCCGCATG gave a PBM binding z-score of 1.6.

With TCTTGTAGATCAGCAGTTTAAGAAAGCTGGCCAA, the PBM binding z-score was 0.193.

The sequence CAGCCTAGGTCAGGCCCAGTATAGGAGGAACGTT gave a PBM binding z-score of -0.629.

In turn, ATATATAGGTTAGCTGGGGTCATTCAGACTAGGC returned a PBM binding z-score of 2.07.

For the sequence GCTTACGGTTCAAAGGTTATAGCATGAATAGAAT, the PBM binding z-score worked out at 0.458.

AGAATGAGGTTACCGAAGATCAGGGAAACGCTTG returned a PBM binding z-score of -1.23.

Consider AGAATGAGGTTATCCGTAGATCAGGGAAGAAAGT, for which the PBM binding z-score is 0.02.

Sequence TGAATGAGGTTAAAGATCAGGGAACGTGGCGTCG gave a PBM binding z-score of 0.135.

Take AGAATGAGGGTATTAAGATCAGGGAATTGCGGTC: the PBM binding z-score was determined as 0.44.

The sequence CTACCAACGTGAACAAGGTCGTTGATTACTATTC had a PBM binding z-score of 0.795.

Sequence ACTAGTCGGTCAGCTGAGGTCACACACAATTCGG returned a PBM binding z-score of 2.2.

The sequence CCTTGGAGGACAGAAGGTCAGAGCTGTCCGCTTT had a PBM binding z-score of 0.737.

On to TGTCAAGGTTCAAAGGTAACGTAAGTATCCACAC, for which the PBM binding z-score came to 0.446.
